Experiment [1] deals with DLD1. Briefly: cell viability (CellTiter-Glo) relative to plate median (fraction of plate median); higher = more viable cells. The note with it: 5 µM; treatment time 24 h; reporter: 7TFP. In short, it runs like this: (§1)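 Signals from firefly luciferase or CellTiterGlo readouts were normalised well by well to the plate median using webcellHTS2, additively and with no log transformation. They came from colorectal cancer cell lines stably holding lentiviral TCF/Wnt firefly luciferase reporters (7TFP or TCF4/Wnt), treated with library compounds at a final 5 µM for 24 h. The mean of two independent replicates is given.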
On the technique in general: ATP-based viability assays read luminescence as a measure of living cells.

In experiment [2] the test system is HCT116. The experiment is described as above. The note with it: 5 µM; treatment time 24 h; reporter: TCF4/Wnt. In short, it runs like this:
as §1

The subject of experiment [3] is SW480. The description is as above. The note with it: 5 µM; treatment time 24 h; reporter: 7TFP. The procedure, abridged:
as §1

The test system of experiment [4] is DLD1. Briefly: TCF/Wnt firefly luciferase reporter signal relative to plate median (fraction of plate median); higher = higher Wnt reporter signal. As to conditions: 5 µM; treatment time 24 h; reporter: 7TFP. In short, it runs like this:
as §1
(In a reporter assay the amount or activity of a reporter protein is the signal.)

The test system of experiment [5] is SW480. The experiment is described as above. The note with it: 5 µM; treatment time 24 h; reporter: 7TFP. The procedure, abridged: as §1

Molecules are shown by their SMILES. ± gives the standard deviation of the averaged measurements.

Consider 27 compounds from the supplement of paper PMC6522484.

Consider `CC(=O)Oc1ccccc1C(=O)O`, for which the cell viability in experiment [1] was 1.01 ± 0.035; in experiment [2] it was 1.02 ± 0.031; in experiment [3], 1.025 ± 0.0071. Besides, the “TCF/Wnt firefly luciferase reporter signal” value in experiment [4] turned out to be 1.05 ± 0.014; in experiment [5] it was 0.97 ± 0.14.

Take `COC(=O)C1=C(C)NC(C)=C(C(=O)OC)C1c1ccccc1[N+](=O)[O-]`: the cell viability came out at 1.05 ± 0.14 in experiment [1], 0.995 ± 0.11 in experiment [2] and 1.06 ± 0.028 in experiment [3]. Moreover, the “TCF/Wnt firefly luciferase reporter signal” value in experiment [4] worked out at 1.04 ± 0.11; in experiment [5], 1.06 ± 0.078.

Regarding `C#CCCCCCCCCCCCC(O)CC(O)CO.C=CCCCCCCCCCCCC(O)CC(O)CO` (stereo not given), the cell viability in experiment [1] was 1.015 ± 0.0071; in experiment [2], 0.974 ± 0.0099; in experiment [3], 1.01 ± 0.051. The entries for the “TCF/Wnt firefly luciferase reporter signal” value in experiment [4] and in experiment [5] were 1.05 ± 0.18 and 0.974 ± 0.11, respectively.

Consider `C[C@H](CCC(=O)O)[C@H]1CC[C@H]2[C@@H]3[C@H](O)C[C@@H]4C[C@H](O)CC[C@]4(C)[C@H]3CC[C@]12C`, for which the results for the cell viability in experiment [1], in experiment [2] and in experiment [3] were 1 ± 0.021, 1.01 ± 0.22 and 1.025 ± 0.0071, respectively. Also, the “TCF/Wnt firefly luciferase reporter signal” value was found to be 0.949 ± 0.038 in experiment [4] and 1.1 ± 0.028 in experiment [5].

Consider `CC(=O)O[C@@H]1C[C@@]2(C)C(CC[C@@H]2C(C)=O)C2CCC3=CC(=O)CC[C@]3(C)C21` (stereo not given in full), for which the cell viability was found to be 0.943 ± 0.019 in experiment [1], 1.09 ± 0.042 in experiment [2] and 0.976 ± 0.024 in experiment [3]. In addition, the figures for the “TCF/Wnt firefly luciferase reporter signal” value in experiment [4] and in experiment [5] were 1.02 ± 0.031 and 0.965 ± 0.033, respectively.

As to `CC1(C)CC[C@]2(C(=O)O)[C@H](O)C[C@]3(C)C(=CC[C@@H]4[C@@]5(C)CC[C@H](O)C(C)(C)[C@@H]5CC[C@]43C)[C@H]2C1`, the cell viability in experiment [1] was 0.9085 ± 0.0035; in experiment [2] it was 0.94 ± 0.16; in experiment [3], 0.9525 ± 0.0092. In addition, the figures for the “TCF/Wnt firefly luciferase reporter signal” value in experiment [4] and in experiment [5] were 0.919 ± 0.033 and 0.999 ± 0.016, respectively.

Take `COc1ccc2c(c1)OCc1c-2oc2cc(OC)ccc12`: the cell viability in experiment [1] came to 1.05 ± 0.085; in experiment [2], 1.01 ± 0.021; in experiment [3], 1 ± 0.051. Also, the “TCF/Wnt firefly luciferase reporter signal” value was found to be 1.09 ± 0.064 in experiment [4] and 1.035 ± 0.0071 in experiment [5].

With `CC(=O)O[C@H]1C[C@@H](OC(C)=O)C(C)(C)[C@@H]2C[C@@H](OC(C)=O)[C@]3(C)[C@H](CC[C@@]4(C)[C@H](c5ccoc5)OC(=O)[C@H]5O[C@@]534)[C@@]12C`, the cell viability in experiment [1] was 1.11 ± 0.14; in experiment [2] it was 1.18 ± 0.028; in experiment [3], 1.15 ± 0.042. In addition, the entries for the “TCF/Wnt firefly luciferase reporter signal” value in experiment [4] and in experiment [5] were 1.07 ± 0.12 and 1.04 ± 0.021, respectively.

With `C[C@@H]1[C@H]2[C@H](O[C@@H]3O[C@H](CO)[C@@H](O)[C@H](O)[C@H]3O)OC=C(C(=O)O)[C@H]2C[C@@H]1O`, the figures for the cell viability in experiment [1], in experiment [2] and in experiment [3] were 1.05 ± 0.035, 1.02 ± 0.1 and 1.03 ± 0.014, respectively. The “TCF/Wnt firefly luciferase reporter signal” value in experiment [4] was 1.07 ± 0.1; in experiment [5], 1.05 ± 0.078.

Regarding `CC(=O)OCC(=O)[C@@]1(O)CC[C@H]2[C@@H]3CCC4=CC(=O)CC[C@]4(C)[C@@]3(F)[C@@H](O)C[C@@]21C`, the cell viability in experiment [1] was 0.975 ± 0.027; in experiment [2] it was 1.07 ± 0.085; in experiment [3], 0.995 ± 0.022. For the same compound, the results for the “TCF/Wnt firefly luciferase reporter signal” value in experiment [4] and in experiment [5] were 1.06 and 1.07 ± 0.11, respectively.

As for `O=C(Nc1ccc([N+](=O)[O-])cc1Cl)c1cc(Cl)ccc1O`, the cell viability in experiment [1] amounted to 0.764 ± 0.05; in experiment [2], 0.614 ± 0.13; in experiment [3], 0.779 ± 0.3. Further, the “TCF/Wnt firefly luciferase reporter signal” value in experiment [4] is 0.92 ± 0.064; in experiment [5], 0.964 ± 0.22.

For `CNCCCC12CCC(c3ccccc31)c1ccccc12`, the cell viability was determined as 1.07 ± 0.085 in experiment [1], 1.085 ± 0.0071 in experiment [2] and 1.07 ± 0.071 in experiment [3]. Besides, the “TCF/Wnt firefly luciferase reporter signal” value in experiment [4] was determined as 1.04 ± 0.035; in experiment [5], 1.1 ± 0.042.

On to `CC(=O)Oc1cc(C)c2c(c1C(OC(C)=O)OC(C)=O)Oc1c(c(C)c(OC(C)=O)c3c1C(OC(C)=O)OC3=O)OC2=O` (stereo not given), for which the results for the cell viability in experiment [1], in experiment [2] and in experiment [3] were 0.969 ± 0.044, 0.975 ± 0.025 and 0.943 ± 0.064, respectively. Further, the entries for the “TCF/Wnt firefly luciferase reporter signal” value in experiment [4] and in experiment [5] were 0.993 ± 0.081 and 1.18 ± 0.099, respectively.

Consider `COc1cc(C(=O)NCc2ccc(OCCN(C)C)cc2)cc(OC)c1OC`, for which the results for the cell viability in experiment [1], in experiment [2] and in experiment [3] were 0.99 ± 0.057, 1 ± 0.13 and 0.996 ± 0.077, respectively. The “TCF/Wnt firefly luciferase reporter signal” value in experiment [4] is 0.871 ± 0.12; in experiment [5] it was 0.851 ± 0.06.

In the case of `C[N+](C)(C)C[C@H](O)CC(=O)[O-]`, the cell viability in experiment [1] came out at 0.964 ± 0.028; in experiment [2] it was 0.976 ± 0.022; in experiment [3], 0.965 ± 0.014. The “TCF/Wnt firefly luciferase reporter signal” value was 0.921 ± 0.014 in experiment [4] and 0.961 ± 0.069 in experiment [5].

As for `CCN(CC)C(C)CN1c2ccccc2Sc2ccccc21` (stereo not given), the cell viability in experiment [1] amounted to 1.07 ± 0.11; in experiment [2], 1.02 ± 0.12; in experiment [3], 0.998 ± 0.045. The figures for the “TCF/Wnt firefly luciferase reporter signal” value in experiment [4] and in experiment [5] were 0.927 ± 0.3 and 1.05 ± 0.078, respectively.

For `O=C(Cn1ccnc1[N+](=O)[O-])NCCO`, the values for the cell viability in experiment [1], in experiment [2] and in experiment [3] were 0.992 ± 0.04, 0.989 ± 0.1 and 0.9935 ± 0.0092, respectively. For the same compound, the “TCF/Wnt firefly luciferase reporter signal” value in experiment [4] stood at 1.09 ± 0.17; in experiment [5], 1.02 ± 0.038.

As to `C=CC(N)CCC(=O)O` (stereo not given), the cell viability is 1.06 ± 0.021 in experiment [1], 0.934 ± 0.086 in experiment [2] and 1.06 in experiment [3]. Further, the “TCF/Wnt firefly luciferase reporter signal” value in experiment [4] amounted to 0.952 ± 0.21; in experiment [5], 1.06 ± 0.092.

For the compound `CC1(C)O[C@@H]2C[C@H]3[C@@H]4C[C@H](F)C5=CC(=O)C=C[C@]5(C)[C@H]4[C@@H](O)C[C@]3(C)[C@]2(C(=O)CO)O1`, the figures for the cell viability in experiment [1], in experiment [2] and in experiment [3] were 0.996 ± 0.0057, 1.03 ± 0.055 and 0.978 ± 0.0042, respectively. In addition, the results for the “TCF/Wnt firefly luciferase reporter signal” value in experiment [4] and in experiment [5] were 0.928 ± 0.0085 and 1.03 ± 0.067, respectively.

As to `CC1(C)C=Cc2c(cc3occ(-c4ccc5c(c4)OCO5)c(=O)c3c2O)O1`, the results for the cell viability in experiment [1], in experiment [2] and in experiment [3] were 0.951 ± 0.083, 0.926 ± 0.17 and 0.952 ± 0.042, respectively. Also, the entries for the “TCF/Wnt firefly luciferase reporter signal” value in experiment [4] and in experiment [5] were 0.909 ± 0.012 and 1 ± 0.042, respectively.

For the compound `CO[C@H]1C[C@@H]2CC[C@@H](C)[C@@](O)(O2)C(=O)C(=O)N2CCCC[C@H]2C(=O)O[C@H]([C@H](C)C[C@@H]2CC[C@@H](O)[C@H](OC)C2)CC(=O)[C@H](C)/C=C(\C)[C@@H](O)[C@@H](OC)C(=O)[C@H](C)C[C@H](C)/C=C/C=C/C=C/1C`, the results for the cell viability in experiment [1], in experiment [2] and in experiment [3] were 1.18 ± 0.028, 0.976 ± 0.049 and 1.35 ± 0.11, respectively. The entries for the “TCF/Wnt firefly luciferase reporter signal” value in experiment [4] and in experiment [5] were 0.838 ± 0.15 and 1.2 ± 0.21, respectively.

Take `Nc1ncnc2c1ncn2[C@@H]1O[C@H](CO)[C@@H](O)[C@H]1O`: the figures for the cell viability in experiment [1], in experiment [2] and in experiment [3] were 1.06 ± 0.014, 1.06 ± 0.09 and 1.04 ± 0.035, respectively. Also, the “TCF/Wnt firefly luciferase reporter signal” value stood at 1.07 ± 0.17 in experiment [4] and 1.15 ± 0.028 in experiment [5].

As to `CCCOc1ccccc1-c1nc2[nH]nnc2c(=O)[nH]1`, the cell viability in experiment [1] amounted to 0.985 ± 0.035; in experiment [2], 0.973 ± 0.14; in experiment [3] it was 0.909 ± 0.058. The “TCF/Wnt firefly luciferase reporter signal” value in experiment [4] turned out to be 1.01 ± 0.064; in experiment [5] it was 0.951 ± 0.084.

In the case of `CN[C@@H]1[C@H](O[C@H]2[C@H](O[C@H]3[C@H](O)[C@@H](O)[C@H](NC(=N)N)[C@@H](O)[C@@H]3NC(=N)N)O[C@@H](C)[C@]2(O)CO)O[C@@H](CO)[C@H](O)[C@H]1O`, the cell viability turned out to be 0.9855 ± 0.0078 in experiment [1], 1.13 ± 0.042 in experiment [2] and 1.055 ± 0.0071 in experiment [3]. For the same compound, the “TCF/Wnt firefly luciferase reporter signal” value in experiment [4] was found to be 1.18 ± 0.071; in experiment [5], 1.11.

In the case of `O=CN(O)CCCC(NC(=O)C(CO)NC(=O)C1COC(c2ccccc2O)=N1)C(=O)NCCC(=O)NC1CCCN(O)C1=O` (stereo not given) [Oxachelin], the cell viability in experiment [1] amounted to 0.9715 ± 0.0092; in experiment [2], 1.07 ± 0.16; in experiment [3] it was 1.03 ± 0.059. The entries for the “TCF/Wnt firefly luciferase reporter signal” value in experiment [4] and in experiment [5] were 1.11 ± 0.021 and 1.03 ± 0.085, respectively.

On to `CC1(C)S[C@@H]2[C@H](NC(=O)COc3ccccc3)C(=O)N2[C@H]1C(=O)O`, for which the cell viability in experiment [1] amounted to 1.09 ± 0.021; in experiment [2] it was 1.05; in experiment [3], 1.01 ± 0.023. The entries for the “TCF/Wnt firefly luciferase reporter signal” value in experiment [4] and in experiment [5] were 1.1 ± 0.028 and 1.08 ± 0.05, respectively.

Take `O=C(CCc1ccc(O)cc1)c1c(O)cc(O)cc1O[C@@H]1OC(CO)[C@@H](O)[C@@H](O)C1O` (stereo not given in full): the cell viability in experiment [1] turned out to be 1.07 ± 0.064; in experiment [2], 1.01 ± 0.016; in experiment [3], 1.03 ± 0.021. In addition, the “TCF/Wnt firefly luciferase reporter signal” value in experiment [4] came to 0.909 ± 0.033; in experiment [5] it was 1.06 ± 0.092.
